Test results taken from PubChem BioAssay (Tox21).
Results filed as inconclusive are left out. Calls of active or inactive are those of the source. Unless noted, calls follow the shape of the dose curve; as a rule, active = well fitted curve in the direction sought with a large enough effect in the repeat runs; inconclusive = weak or mixed curves; inactive = no such curve, though single readings can be large; an effect the other way counts as inactive or inconclusive.

Legend:
[1] = qHTS RealTime-Glo MT Cell Viability Assay in HEK293 cells - 24 hour (AID 1224886); also: top concentration of the series differs between compounds; nearly all actives have a fitted effect of over 50% in size
Method in brief: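 Nonlytic real-time viability readout: viable cells convert prosubstrate to NanoLuc substrate, giving luminescence proportional to live cell number. HEK293, 600 cells/well, compound added after 5 h, continuous culture at 37 C.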

[2] = qHTS RealTime-Glo MT Cell Viability Assay in HEK293 cells - 8 hour (AID 1224887); also: top concentration of the series differs between compounds; nearly all actives have a fitted effect of over 50% in size
Method in brief: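 Kinetic, non-lysing viability readout. Seed HEK293 (600/well) with reagent, incubate 5 h at 37 C/5% CO2, pin 23 nL compound in DMSO, incubate at 37 C, read luminescence at 0, 8, 16, 24, 32, 40 h.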

[3] = A CellTox Green Cytotoxicity Assay to monitor cytotoxicity in HEK293 cells - 16 hour (AID 1224888); also: nearly all actives have a fitted effect of over 35% in size
Method in brief: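 Real-time, in one plate: 600 HEK293 cells/well with dead-cell DNA dye, pinned compound after 5 h, 37 C incubation over 40 h; viable cells give no appreciable fluorescence.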

[4] = qHTS RealTime-Glo MT Cell Viability Assay in HepG2 cells - 0 hour (AID 1224889); also: nearly all actives have a fitted effect of over 50% in size
Method in brief: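 Luminescence read-out: viable HepG2 cells reduce a prosubstrate to a NanoLuc substrate, giving a signal proportional to live cell number. Reads taken at 0, 8, 16, 24, 32 and 40 h of compound exposure at 37 C.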

[5] = A CellTox Green Cytotoxicity Assay to monitor cytotoxicity in HepG2 cells - 8 hour (AID 1224890); also: nearly all actives have a fitted effect of over 45% in size
Method in brief: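 Cytotoxicity was tracked as dead-cell DNA fluorescence in HepG2 cells treated with test compounds at 37 C; each time-point value comes from one kinetic series spanning 0, 8, 16, 24, 32 and 40 h.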

[6] = qHTS assay to identify small molecule antagonists of the estrogen receptor alpha (ER-alpha) signaling pathway using the BG1 cell line in the presence of 0.1 nM 17-beta-estradiol - cell viability counter screen (AID 1259241); also: nearly all actives have a fitted effect of over 40% in size
Method in brief: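 VM7Luc4E2, 4,000 cells/well, phenol red-free medium + 10% charcoal-stripped FBS; 24 hr plating; cpd + 0.1 nM E2 final, 22 hr 37C/5% CO2; CellTiter-Fluor 30 min, fluorescence.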

[7] = qHTS assay to identify small molecule antagonists of the androgen receptor (AR) signaling pathway using the MDA cell line in the presence of 0.5 nM R1881 - cell viability counter screen (AID 1259242); also: nearly all actives have a fitted effect of over 45% in size
Method in brief: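 Cells seeded at 3,000/well and allowed 5 hr at 37C, 0% CO2 before compound transfer and R1881 (0.5 nM final) addition; 16 hr later, live-cell protease fluorescence indicated cytotoxicity.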

[8] = target: Androgen receptor (Homo sapiens) (UniProt P10275); assay: qHTS assay to identify small molecule antagonists of the androgen receptor (AR) signaling pathway using the MDA cell line in the presence of 0.5 nM R1881 (AID 1259243); also: nearly all actives have a fitted effect of over 50% in size
Method in brief: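 Luminescence from an AR/GR-responsive MMTV-luciferase construct in MDA-kb2 breast carcinoma cells, read 30 min after ONE-Glo, following 16 hr co-treatment with compounds and 0.5 nM R1881.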

[9] = target: Estrogen receptor (Homo sapiens) (UniProt P03372); assay: qHTS assay to identify small molecule antagonists of the estrogen receptor alpha (ER-alpha) signaling pathway using the BG1 cell line in the presence of 0.1 nM 17-beta-estradiol (AID 1259244); also: nearly all actives have a fitted effect of over 50% in size
Method in brief: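 Luciferase signal from VM7Luc4E2 ERE-reporter cells, co-dosed with test compound and 0.1 nM final 17beta-estradiol for 22 h, read with ONE-Glo.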

[10] = qHTS assay to identify small molecule phospholipidosis (PLD) inducers (AID 1259344; active = well fitted curve in the direction sought with a large enough effect; an effect the other way counts as inactive or inconclusive)
Method in brief: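 Cells (HepG2, 900 per well) attach for 4 h, receive LipidTOX Red and compound together, incubate 24 h at 37 C, are fixed 30 min with paraformaldehyde/Hoechst, then imaged at one site per well.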

[11] = qHTS assay to identify small molecule HDAC inhibitors (AID 1259364);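 also: wild-type HCT-116 cells with endogenous class I/II HDAC activity; top concentration of the series differs between compounds; nearly all actives have a fitted effect of over 45% in size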
Method in brief: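 HCT-116 wt cells, 1,500/well, overnight attach. Compounds (DMSO) 2 h, 37 °C. HDAC-Glo I/II, 30 min RT. Luminescence.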

[12] = qHTS assay to identify small molecule HDAC inhibitors - cell viability counter screen (AID 1259365)
Method in brief: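 Luminescence from CellTiter-Glo, developed 30min at room temperature, reports viability of wild-type HCT-116 cells treated 2hr with compounds at 37 C and 5% CO2 after overnight plating.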

[13] = qHTS assay to identify small molecule agonists of the sonic hedgehog signaling (Shh) pathway - cell viability counter screen (AID 1259366); also: nearly all actives have a fitted effect of over 50% in size
Method in brief: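 Cytotoxicity counter screen run in the same wells as the Shh reporter assay. NIH/3T3 cells carrying a Gli1 response element–driven luciferase were treated with DMSO-dissolved compounds for 24hr, and live-cell protease activity was measured with CellTiter-Fluor.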

[14] = qHTS assay to identify small molecule antagonists of the sonic hedgehog signaling (Shh) pathway - cell viability counter screen (AID 1259367); also: nearly all actives have a fitted effect of over 55% in size
Method in brief: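 Cytotoxicity was assessed in parallel with Shh reporter activity by measuring live-cell protease fluorescence (CellTiter-Fluor) in NIH/3T3 cells stably carrying Gli1-Luc, treated with compound under conditioned medium stimulation for 23 hr plus 1 hr reagent incubation.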

[15] = qHTS assay to identify small molecule agonists of the sonic hedgehog signaling (Shh) pathway (AID 1259368; calls by dose curve;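 also: NIH/3T3-derived 3T3Gli1-Luc cells carrying a stable Gli1-driven firefly luciferase reporter; series mostly up to about 92 µM; nearly all actives have a fitted effect of over 15% in size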)
Method in brief: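 Following a 24 hr incubation with DMSO-dissolved compounds at 37 C, 5% CO2, Gli1-Luc NIH/3T3-derived cells received luciferase reagent for 30 min at room temperature prior to luminescence measurement.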

[16] = qHTS assay to identify small molecule antagonists of the sonic hedgehog signaling (Shh) pathway (AID 1259369; calls by dose curve; also: nearly all actives have a fitted effect of over 45% in size)
Method in brief: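 Read-out is luminescence from a firefly luciferase gene controlled by the Gli1 response element, in 3T3Gli1-Luc cells pre-incubated 4hr then exposed to compounds and conditioned medium for 24hr.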

[17] = target: Estrogen receptor beta (Homo sapiens) (UniProt Q92731); assay: qHTS assay to identify small molecule agonists of the estrogen receptor beta (ER-beta) signaling pathway (AID 1259377; active = well fitted activation curve with a large enough effect in the signal ratio in the repeat runs, not every such curve was filed as active; the % refers to the signal ratio)
Method in brief: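 HEK293T ER-beta-UAS-bla; 2% charcoal-stripped FBS; cells pre-incubated 6 hr, compound 16 hr, 37C/5% CO2; LiveBLAzer B/G FRET substrate 2 h RT; fluorescence intensity read.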

[18] = qHTS assay to identify small molecule agonists of the androgen receptor (AR) signaling pathway in the presence of an antagonist - cell viability counter screen (AID 1259379);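 also: MDA-kb2 human breast cancer cells carrying an MMTV luciferase reporter; series mostly up to about 92 µM; nearly all actives have a fitted effect of over 25% in size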
Method in brief: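 Each compound was tested at 15 concentrations on MDA-kb2 cells in the presence of 3.0uM nilutamide. Viability was measured by CellTiter-Fluor fluorescence after a 16 hr incubation at 37C in a CO2-free atmosphere.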

[19] = qHTS assay to identify small molecule agonists of the estrogen receptor beta (ER-beta) signaling pathway - cell viability counter screen (AID 1259380); also: nearly all actives have a fitted effect of over 30% in size
Method in brief: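 Compounds dissolved in DMSO were pin-transferred onto ER-beta-UAS-bla HEK293T cells that had settled 6 hr, and exposure ran 16 hr at 37C. Following the reporter read, CellTiter-Glo luminescence after 30 min at room temperature indicated cytotoxicity.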

[20] = target: Estrogen receptor beta (Homo sapiens) (UniProt Q92731); assay: qHTS assay to identify small molecule antagonists of the estrogen receptor beta (ER-beta) signaling pathway (AID 1259378; active = well fitted inhibition curve with a large enough effect in the signal ratio in the repeat runs, not every such curve was filed as active; the % refers to the signal ratio)
Method in brief: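 ER-beta-UAS-bla HEK293T (GripTite) cells in 2% charcoal-stripped FBS medium were preincubated 6 hr at 37C, dosed with compound, then stimulated with 1 nM E2 (final) for 16 hr; beta-lactamase reporter read by B/G FRET fluorescence after 2 hr substrate loading.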

Measured: Potency

Sequence of Androgen receptor (Homo sapiens) (P10275 whole entry, looked up): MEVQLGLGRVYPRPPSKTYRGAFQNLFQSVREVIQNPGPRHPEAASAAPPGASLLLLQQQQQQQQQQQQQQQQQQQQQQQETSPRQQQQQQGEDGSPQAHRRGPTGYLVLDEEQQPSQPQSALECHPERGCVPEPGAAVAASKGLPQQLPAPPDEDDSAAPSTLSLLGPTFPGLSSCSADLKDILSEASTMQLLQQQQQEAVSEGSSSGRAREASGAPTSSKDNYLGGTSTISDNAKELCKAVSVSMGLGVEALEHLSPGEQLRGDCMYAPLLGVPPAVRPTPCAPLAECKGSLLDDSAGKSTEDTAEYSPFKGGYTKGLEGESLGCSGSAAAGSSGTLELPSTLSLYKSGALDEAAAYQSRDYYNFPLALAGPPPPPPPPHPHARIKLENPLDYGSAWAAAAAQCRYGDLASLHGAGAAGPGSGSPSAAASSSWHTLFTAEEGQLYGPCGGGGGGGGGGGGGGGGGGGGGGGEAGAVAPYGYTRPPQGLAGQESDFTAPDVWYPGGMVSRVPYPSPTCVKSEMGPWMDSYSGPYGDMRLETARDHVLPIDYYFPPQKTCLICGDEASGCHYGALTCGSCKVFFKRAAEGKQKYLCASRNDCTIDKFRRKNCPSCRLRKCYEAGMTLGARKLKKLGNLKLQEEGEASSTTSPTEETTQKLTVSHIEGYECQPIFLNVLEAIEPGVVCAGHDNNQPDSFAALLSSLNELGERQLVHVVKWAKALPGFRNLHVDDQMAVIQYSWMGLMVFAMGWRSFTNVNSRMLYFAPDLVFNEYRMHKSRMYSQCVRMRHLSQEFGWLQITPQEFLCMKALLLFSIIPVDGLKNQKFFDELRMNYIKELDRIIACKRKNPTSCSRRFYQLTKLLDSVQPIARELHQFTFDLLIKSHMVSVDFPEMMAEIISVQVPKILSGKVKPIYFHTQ
Sequence of Estrogen receptor (Homo sapiens) (P03372 whole entry, looked up): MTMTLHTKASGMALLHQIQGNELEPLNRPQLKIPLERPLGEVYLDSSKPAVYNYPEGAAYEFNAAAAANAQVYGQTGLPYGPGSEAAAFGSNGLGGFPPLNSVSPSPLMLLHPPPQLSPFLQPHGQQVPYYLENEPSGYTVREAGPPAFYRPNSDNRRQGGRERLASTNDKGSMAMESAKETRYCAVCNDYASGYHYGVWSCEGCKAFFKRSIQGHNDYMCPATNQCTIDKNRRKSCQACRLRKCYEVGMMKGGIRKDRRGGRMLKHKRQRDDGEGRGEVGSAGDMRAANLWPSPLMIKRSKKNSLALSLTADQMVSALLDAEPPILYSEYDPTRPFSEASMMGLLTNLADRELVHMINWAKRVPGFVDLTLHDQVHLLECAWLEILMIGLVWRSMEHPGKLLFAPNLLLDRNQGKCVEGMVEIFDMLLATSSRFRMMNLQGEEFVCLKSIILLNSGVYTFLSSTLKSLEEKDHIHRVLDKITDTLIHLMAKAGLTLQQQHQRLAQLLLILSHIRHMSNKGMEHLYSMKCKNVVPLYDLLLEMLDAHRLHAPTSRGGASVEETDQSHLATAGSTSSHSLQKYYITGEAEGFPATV
Sequence of Estrogen receptor beta (Homo sapiens) (Q92731 whole entry, looked up): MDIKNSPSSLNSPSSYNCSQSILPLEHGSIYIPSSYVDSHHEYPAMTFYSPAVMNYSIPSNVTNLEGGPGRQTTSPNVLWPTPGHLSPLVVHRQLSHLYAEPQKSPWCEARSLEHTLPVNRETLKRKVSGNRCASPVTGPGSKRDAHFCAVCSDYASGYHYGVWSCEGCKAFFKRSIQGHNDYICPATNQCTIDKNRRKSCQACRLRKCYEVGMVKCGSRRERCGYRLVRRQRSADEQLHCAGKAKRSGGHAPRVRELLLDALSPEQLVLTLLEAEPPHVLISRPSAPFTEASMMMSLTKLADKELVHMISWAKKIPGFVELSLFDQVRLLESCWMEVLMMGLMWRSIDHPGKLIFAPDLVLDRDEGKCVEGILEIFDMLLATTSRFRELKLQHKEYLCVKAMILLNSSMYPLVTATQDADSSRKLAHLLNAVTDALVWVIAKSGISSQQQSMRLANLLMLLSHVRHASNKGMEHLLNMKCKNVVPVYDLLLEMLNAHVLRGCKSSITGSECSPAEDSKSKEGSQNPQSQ

COc1ccc(/C=N/NC(=O)c2ccncc2)cc1OC
not listed: [20]
inactive: all other assays above

Nc1ccnc(=O)[nH]1
not listed: [10] | [15] | [19]
inactive: all other assays above

O=P(O)(O)OCC(O)CO (stereo not drawn)
not listed: [8] | [17] | [20]
inactive: all other assays above

CCCCCCCC/C=C\CCCCCCCC(=O)OC[C@@H](O)[C@H]1OC[C@H](O)[C@H]1O
not listed: [8] | [19]
inactive: all other assays above

O=CN1CCOCC1
not listed: [10] | [14]
inactive: all other assays above

O=S(=O)(O)SSS(=O)(=O)O
not listed: [9] | [10] | [15] | [16]
inactive: all other assays above

CCN(Cc1cccc(S(=O)(=O)O)c1)c1ccccc1
not listed: [8] | [10]
inactive: all other assays above
